Values joined by “and” are separate entries in the source; they are usually repeats but may differ in a detail not shown here. Identical values can stand only once. Records with an inconclusive call do not appear. Active and inactive are the calls of the source. Rule for the calls, unless noted: active = hit-call score of the fitted dose curve at least 0.9, where 1 is the maximum; inactive = score below 0.9.
Legend:
[1] = read-out: Monokine induced gamma interferon (MIG), CXCL9 (gene 4283); assay: BSK_3C_MIG: BioMAP Diversity Plus: 3C Assay for Monokine induced gamma interferon (MIG) Biomarker Activity (AID 2283021); details: primary human endothelial cells (HUVEC); actives raise or lower the signal;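 for AC50: MIG protein level measured by immunoassay in the treated endothelial cultures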
Outline: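 ELISA measurement of MIG in human umbilical vein endothelial cells 24 h after treatment. Cytotoxicity tracked by SRB staining in parallel cultures; gain or loss of signal fitted relative to DMSO.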

[2] = BSK_3C_SRB: Viability Assessment in the BioMAP Diversity Plus: 3C Assay (AID 2283023); details: primary human endothelial cells (HUVEC);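 note: fitted both ways against DMSO so a hit may be signal rise or drop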
Outline: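 Overt cytotoxicity is gauged in parallel confluent HUVEC cultures by SRB total-protein staining at the time of biomarker measurement, 24 h after dosing. Gain or loss of signal is fitted versus DMSO.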

[3] = BSK_3C_Vis: BioMAP Diversity Plus: 3C Assay for Morphology Visualization (AID 2283025); details: primary human endothelial cells (HUVEC);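 note: fitted both ways so gain or loss versus DMSO counts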;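 for AC50: light microscopy image of cell morphology used as background control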
Outline: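 Light-microscopy visualization of HUVEC cultures at 24 h post-treatment, with DMSO as baseline for bidirectional fitting.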

[4] = read-out: Pselectin, SELP (gene 6403); assay: BSK_4H_Pselectin: BioMAP Diversity Plus: 4H Assay for Pselectin Biomarker Activity (AID 2283026); details: primary human endothelial cells (HUVEC); actives raise or lower the signal
Outline: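 ELISA of surface P-selectin on HUVEC, 24 h after dosing, with parallel SRB staining (0.1% after 10% TCA fixation, 560 nm) for overt cytotoxicity. Activity fitted in both directions relative to DMSO.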

[5] = BSK_4H_SRB: Viability Assessment in the BioMAP Diversity Plus: 4H Assay (AID 2283027); details: primary human endothelial cells (HUVEC);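 note: cells exposed to compound for 24 h before staining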;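 for AC50: curves fitted both ways versus DMSO so AC50 may be loss or gain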
Outline: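 HUVEC, 24 h post-dose; 10% TCA fix, 0.1% SRB stain, A560 nm. Total protein = overt cytotoxicity, parallel to biomarker read. Bidirectional fit vs DMSO baseline.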

[6] = BSK_BE3C_SRB: Viability Assessment in the BioMAP Diversity Plus: BE3C Assay (AID 2283028); details: primary human bronchial epithelial cells;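 for AC50: fitted both ways so AC50 may mark signal gain or loss versus DMSO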
Outline: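 SRB total-protein staining (0.1%, after TCA fixation) of chemically dosed human bronchial epithelial primary cells at 24 h; DMSO serves as the negative control for bidirectional curve fitting.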

[7] = read-out: Urokinase-type plasminogen activator receptor (uPAR), PLAUR (gene 5329); assay: BSK_4H_uPAR: BioMAP Diversity Plus: 4H Assay for Urokinase-type plasminogen activator receptor (uPAR) Biomarker Activity (AID 2283030); details: primary human endothelial cells (HUVEC); actives raise or lower the signal
Outline: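 Endpoint derived via bidirectional curve fitting against DMSO baseline; readout was ELISA detection of uPAR on umbilical vein endothelial cells at 24 h post-treatment, with SRB-stained parallel cultures assessing cytotoxicity.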

[8] = read-out: Vascular endothelial growth factor receptor 2 (Homo sapiens) (UniProt P35968); assay: BSK_4H_VEGFRII: BioMAP Diversity Plus: 4H Assay for Vascular endothelial growth factor receptor 2 (VEGFR2) Biomarker Activity (AID 2283031); details: primary human endothelial cells (HUVEC); actives raise or lower the signal
Outline: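 In this multiplexed HUVEC system, biomarker ELISA was performed after 24 h chemical exposure. Parallel SRB staining (TCA fixation, 560 nm) tracked cytotoxicity; DMSO served as baseline.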

[9] = read-out: Human Leukocyte Antigen - DR isotype (HLADR), HLA-DRA (gene 3122); assay: BSK_BE3C_HLADR: BioMAP Diversity Plus: BE3C Assay for Human Leukocyte Antigen - DR isotype (HLADR) Biomarker Activity (AID 2283032); details: primary human bronchial epithelial cells; actives raise or lower the signal
Outline: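 Cell-surface HLA-DR ELISA readout at 24 h after dosing in the BE3C primary human lung bronchial epithelial system; gain or loss of signal against DMSO, with parallel sulforhodamine B staining of total protein for overt cytotoxicity.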

[10] = read-out: Vascular cell adhesion molecule 1 (VCAM1), VCAM1 (gene 7412); assay: BSK_4H_VCAM1: BioMAP Diversity Plus: 4H Assay for Vascular cell adhesion molecule 1 (VCAM1) Biomarker Activity (AID 2283033); details: primary human endothelial cells (HUVEC); actives raise or lower the signal
Outline: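 VCAM-1 ELISA read 24 h after chemical dosing of HUVEC in the BioMAP 4H system, with gain or loss of signal fitted relative to DMSO. Parallel SRB staining (560 nm) checked overt cytotoxicity.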

[11] = read-out: Interferon-gamma inducible Protein 10 (IP10), CXCL10 (gene 3627); assay: BSK_BE3C_IP10: BioMAP Diversity Plus: BE3C Assay for Interferon-gamma inducible Protein 10 (IP10) Biomarker Activity (AID 2283034); details: primary human bronchial epithelial cells; actives raise or lower the signal
Outline: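 IP-10 quantified by ELISA in human primary bronchial epithelial cell cultures at 24 hours post-dosing. Gain or loss of signal fitted relative to DMSO; parallel SRB staining assessed overt cytotoxicity.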

[12] = read-out: Monokine induced gamma interferon (MIG), CXCL9 (gene 4283); assay: BSK_BE3C_MIG: BioMAP Diversity Plus: BE3C Assay for Monokine induced gamma interferon (MIG) Biomarker Activity (AID 2283035); details: primary human bronchial epithelial cells; actives raise or lower the signal
Outline: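 Dose cells (human primary bronchial epithelial), incubate 24 h, quantify MIG by ELISA, then fit concentration–response in both directions relative to DMSO control.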

[13] = read-out: Transforming growth factor beta 1 (TGFb1), TGFB1 (gene 7040); assay: BSK_BE3C_TGFb1: BioMAP Diversity Plus: BE3C Assay for Transforming growth factor beta 1 (TGFb1) Biomarker Activity (AID 2283036;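 note: TGF-b1 protein level measured by ELISA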); details: primary human bronchial epithelial cells; actives raise or lower the signal
Outline: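 ELISA readout of TGF-b1 from human lung bronchial epithelial primary cells, taken 24 h post-treatment. Gain or loss of signal fitted relative to DMSO baseline, with parallel SRB staining for overt cytotoxicity.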

[14] = read-out: Plasminogen activator inhibitor-1 (PAI1), SERPINE1 (gene 5054); assay: BSK_BE3C_PAI1: BioMAP Diversity Plus: BE3C Assay for Plasminogen activator inhibitor-1 (PAI1) Biomarker Activity (AID 2283037); details: primary human bronchial epithelial cells; actives raise or lower the signal
Outline: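 PAI-1 was measured by ELISA in human primary bronchial epithelial cultures 24 h after chemical dosing, with cytotoxicity checked by SRB total-protein staining in parallel cultures. Activity was fitted in both directions relative to DMSO.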

[15] = read-out: urokinase plasminogen activator (uPA), PLAU (gene 5328); assay: BSK_BE3C_uPA: BioMAP Diversity Plus: BE3C Assay for urokinase plasminogen activator (uPA) Biomarker Activity (AID 2283038); details: primary human bronchial epithelial cells; actives raise or lower the signal;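 note: uPA protein level quantified by ELISA in cell cultures; uPA read one day after compound addition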
Outline: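 Using confluent primary human lung bronchial epithelial cultures, we dosed chemicals, waited 24 h, then ran a uPA ELISA, fitting bidirectionally against DMSO.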

[16] = read-out: Urokinase-type plasminogen activator receptor (uPAR), PLAUR (gene 5329); assay: BSK_BE3C_uPAR: BioMAP Diversity Plus: BE3C Assay for Urokinase-type plasminogen activator receptor (uPAR) Biomarker Activity (AID 2283039); details: primary human bronchial epithelial cells; actives raise or lower the signal
Outline: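 uPAR levels were measured by ELISA after 24 h compound treatment of primary human bronchial epithelial cells, fitted in both directions relative to DMSO. Parallel SRB staining served as the cytotoxicity read-out.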

[17] = read-out: Interleukin-6 (IL6), IL6 (gene 3569); assay: BSK_CASM3C_IL6: BioMAP Diversity Plus: CASM3C Assay for Interleukin-6 (IL6) Biomarker Activity for (AID 2283040); details: primary human coronary artery smooth muscle cells; actives raise or lower the signal
[18] = read-out: Matrix Metallopeptidase 1 (MMP1), MMP1 (gene 4312); assay: BSK_BE3C_MMP1: BioMAP Diversity Plus: BE3C Assay for Matrix Metallopeptidase 1 (MMP1) Biomarker Activity (AID 2283024); details: primary human bronchial epithelial cells; actives raise or lower the signal
Outline: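 ELISA measurement of MMP-1 after 24 h compound exposure of primary human bronchial epithelial cells. Changes in either direction fitted relative to DMSO; parallel SRB staining checked overt cytotoxicity.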

[19] = target: human Vitamin D Receptor (VDR), VDR (gene 7421) (UniProt P11473); assay: ATG_VDR_TRANS: Attagene TRANS-FACTORIAL HepG2 Assay for human Vitamin D Receptor (VDR) (AID 2283022; active = hit-call score of the fitted dose curve at least 0.9, where 1 is the maximum)
human Vitamin D Receptor (VDR), VDR (gene 7421), sequence (P11473 whole entry, looked up): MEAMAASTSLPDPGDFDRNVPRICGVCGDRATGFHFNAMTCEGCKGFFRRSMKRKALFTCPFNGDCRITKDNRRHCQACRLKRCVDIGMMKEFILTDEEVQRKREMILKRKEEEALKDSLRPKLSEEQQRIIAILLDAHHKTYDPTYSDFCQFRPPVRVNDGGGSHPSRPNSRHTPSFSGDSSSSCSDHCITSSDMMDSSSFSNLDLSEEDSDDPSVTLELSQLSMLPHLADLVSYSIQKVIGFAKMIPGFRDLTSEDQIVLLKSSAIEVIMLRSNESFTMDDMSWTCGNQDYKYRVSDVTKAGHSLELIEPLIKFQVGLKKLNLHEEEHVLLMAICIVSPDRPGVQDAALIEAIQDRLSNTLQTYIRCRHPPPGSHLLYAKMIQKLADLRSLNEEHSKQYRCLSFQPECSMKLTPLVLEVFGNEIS
Outline: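 Multiplexed TRANS reporter in HepG2; 24 h treatment; reporter mRNA by RT-PCR plus capillary electrophoresis; upregulation scored relative to DMSO.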

[20] = read-out: Thrombomodulin, THBD (gene 7056); assay: BSK_3C_Thrombomodulin: BioMAP Diversity Plus: 3C Assay for Thrombomodulin Biomarker Activity (AID 2283029); details: primary human endothelial cells (HUVEC); actives raise or lower the signal
Outline: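 ELISA measurement of thrombomodulin on HUVEC surface 24 h after chemical dosing; activity fitted in both directions relative to DMSO vehicle.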

Measured: AC50

N#Cc1ccc(CC(=NNC(=O)Nc2ccc(OC(F)(F)F)cc2)c2cccc(C(F)(F)F)c2)cc1
not listed: [18] | [19] | [20]
inactive: all other assays above

CCn1c2ccccc2c2cc(N)ccc21
active: [3] 8.8 µM | [4] 1.23 µM | [7] 0.152 µM | [9] 2.24 µM | [14] 3.97 µM
not listed: [19] | [20]
inactive: all other assays above

CC1CCC(C(C)CS)CC1S (centres undefined)
active: [1] 36.9 µM | [2] 20 µM | [3] 37.1 µM | [4] 23.9 µM | [5] 30.9 µM | [6] 29.9 µM | [7] 36.4 µM | [9] 20 µM | [10] 29.1 µM | [11] 30.7 µM | [12] 35.4 µM | [16] 20 µM | [17] 33.5 µM
inactive: [19] | [8] | [13] | [14] | [15]

Cc1ccc2n[nH]nc2c1
not listed: [18] | [19] | [20]
inactive: all other assays above

O=C(O)c1cn(C2CC2)c2cc(N3CCNCC3)c(F)cc2c1=O
not listed: [18] | [19] | [20]
inactive: all other assays above

C[C@H]1C[C@@H]2[C@H]([C@@H](O)C[C@@]3(C)[C@H]2CC[C@]3(O)C(=O)CO)[C@@]2(C)C=CC(=O)C=C12
active: [17] 352 nM and 321 nM
not listed: [3] | [13] | [19]
inactive: all other assays above

From PubChem BioAssay (EPA / NIEHS)
